The results in this text go back to PubChem BioAssay (Tox21).

Records with an inconclusive call do not appear. Calls of active or inactive are those of the source. The call rests on the fitted dose curve; in most records, active means well fitted cell-killing curve with a large enough effect in the repeat runs; inconclusive means weak or mixed curves, or effect the other way; inactive means flat fitted curve, though single readings scatter.
On the % scale 0 is the no-effect control and ±100 the full control effect; potency means the concentration at half of the fitted maximal effect.

The nature of the test: cAMP Responsive Elements (CRE) small molecule agonists, cell-based qHTS assay: qHTS cell viability counter screen (AID 2060914). Further: nearly all actives have a fitted effect of over 50% in size. To be noted: CRE-bla HEK293T viability, CellTiter-Glo luminescence, 5 h; series mostly up to 92.4 µM; activity change, negative = cytotoxicity: at the top concentration. The method, boiled down:
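Cytotoxicity counter screen multiplexed with the CRE-bla reporter assay in HEK 293T cells: 3 h compound exposure at 37 °C, followed by CellTiter-Glo luminescence measured in the same wells.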
In the case of `C=CCc1ccc(OC)cc1`, the Potency result is “inactive”. Same read-out and setting: then `Nc1ccccc1C(=O)O`, with “inactive”. Take `Clc1cccc(SC2CCNCC2)n1`: the “activity change, negative = cytotoxicity” value is 16.2% [at 42.5 µM] (inactive). For `Oc1cc(Cl)ccc1Cl`, the Potency entry was “inactive”. Still for that read-out and setting: next, `NNC(=S)NN`: “inactive”; `CC(Oc1ccc(Cl)cc1Cl)C(=O)O` (stereo not given): “inactive”. On to `C=CC(=O)OCCCCO`, for which the “activity change, negative = cytotoxicity” value is 12.5% (inactive). In the case of `ClC1=C(Cl)C2(Cl)C3C(Cl)C=CC3C1(Cl)C2(Cl)Cl` (stereo not given), the Potency result was “inactive”. For the compound `CCCCn1cc[n+](C)c1.[Cl][Fe-]([Cl])([Cl])[Cl]`, the “activity change, negative = cytotoxicity” value was 19.6% (inactive). `Nc1ccc([N+](=O)[O-])cc1`: the Potency was 6.11 µM (active). As to `CCCCn1cc[n+](C)c1` (tested in a mixture with another compound), the “activity change, negative = cytotoxicity” value was 0.539% (inactive). On the same count and under the same terms, next, `O=C=Nc1ccc(Cl)cc1`: 1.34% (inactive).

With `C=CCOC(Cn1ccnc1)c1ccc(Cl)cc1Cl` (stereo not given), the Potency entry was “inactive”. The same measure, in the same setting: next, `OC(c1ccc(Cl)cc1)(c1cncnc1)c1ccccc1Cl` (stereo not given): “inactive”. For the compound `Nc1ccc(Cl)cc1C(=O)c1ccccc1`, the “activity change, negative = cytotoxicity” value is 0.666% (inactive). As to `Clc1ccc(Cl)cc1`, the Potency result is “inactive”. In the case of `CCCOc1nn(C(=O)NS(=O)(=O)c2ccccc2C(=O)OC)c(=O)n1C`, the “activity change, negative = cytotoxicity” value is 4.12% (inactive). Same read-out and setting: then `COc1cc(C=O)cc2c1[C@H](COC(N)=O)[C@]1(OC(C)=O)ON2C[C@H]2[C@@H]1N2C(C)=O`, with 18.4% (inactive); and `N#CC(Br)(Br)C(N)=O`, with -3.63% (inactive). The same measure, in the same setting: next, `CCC(C)C(C)(COC(N)=O)COC(N)=O` (stereo not given): 10.2% [at 42.5 µM] (inactive); `C(COCC1CO1)OCC1CO1` (stereo not given): 12% (inactive).

As for `Nc1ccc([N+](=O)[O-])cc1[N+](=O)[O-]`, the “activity change, negative = cytotoxicity” value is -14.5% (inactive). For the compound `CC(C)=CC1C(C(=O)OCc2cccc(Oc3ccccc3)c2)C1(C)C` (stereo not given), the Potency result is “inactive”. Turning to `COP(=S)(Oc1cc(Cl)c(Br)cc1Cl)c1ccccc1` (stereo not given), the “activity change, negative = cytotoxicity” value was -11.2% (inactive).

Regarding `Cc1ncsc1CCCl`, the “activity change, negative = cytotoxicity” value is -0.721% [at 42.5 µM] (inactive). As to `CCC(C)c1ccc(O)cc1` (stereo not given), the Potency result was “inactive”. The same measure, in the same setting: then `CC(c1ccc(O)cc1)c1ccc(O)cc1`, with “inactive”; and `c1ccc2c(c1)Oc1ccccc1O2`, with “inactive”; and `CC(O)CCO` (stereo not given), with “inactive”.

Consider `OCc1ccco1`, for which the Potency result is “inactive”.

Consider `C[C@@H]1CC2=CC(=O)CC[C@@H]2[C@H]2CC[C@@]3(C)[C@@H](CC[C@]3(C)O)[C@@H]21`, for which the “activity change, negative = cytotoxicity” value was -10.8% [at 42.5 µM] (inactive).

With `COP(=S)(OC)Oc1ccc([N+](=O)[O-])c(C)c1`, the “activity change, negative = cytotoxicity” value was -22.5% (inactive). Still for that read-out and setting: then `CCC(=O)c1ccc(Cl)cc1`, with 9.67% (inactive). Regarding `CCCC[n+]1ccccc1C`, the Potency result is “inactive”. As for `C=CCc1cc(OC)c2c(c1)OCO2`, the “activity change, negative = cytotoxicity” value is 6.71% (inactive).

For the compound `BrCBr`, the “activity change, negative = cytotoxicity” value is -0.415% (inactive). Same read-out and setting: then `C[C@]12CC[C@H]3[C@@H](CCC4=CC(=O)CC[C@@H]43)[C@@H]1CC[C@@H]2OC(=O)CCC1CCCCC1`, with -6.86% [at 42.5 µM] (inactive).

With `O=C1Nc2ccc(Cl)cc2C(c2ccccc2)=NC1O` (stereo not given), the Potency result is “inactive”. On the same count and under the same terms, then `COC(=O)NS(=O)(=O)c1ccc(N)cc1`, with “inactive”. In the case of `CCSCc1ccccc1OC(=O)NC`, the “activity change, negative = cytotoxicity” value is 6.69% (inactive).
